Only a selection was taken, and hits are over-represented in it overall.
PglD inh – PglD (C. jejuni) enzyme inhibition | purified PglD enzyme, DTNB colorimetric CoA detection | inhibition, % at 12.5 µM | 360,000 tested, 0.098% active; in the data active means inhibition above about 16%, passing the limit was not always enough; inconclusive means no clear call, values can overlap the other calls
Glyco luc inh – blocks N-linked glycosylation in D54 reporter cells; 360,000 tested, 0.23% active; reporter increase, % at 12.5 µM; D54 ERlucT glycosylation luciferase reporter, 24 h; percent of 100 nM tunicamycin response; AID 588692;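 active means mean luciferase reporter signal, scaled so untreated is 0 and the glycosylation-blocking control 100, at or above a set limit in every replicate; inconclusive means mean reaches the limit but not every replicate does; inactive means mean below the limit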;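 further: luciferase carries N-glycosylation sites so blocking glycosylation raises the light; 0% = median of neutral control wells and 100% = median of 100 nM tunicamycin wells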
DENV2 CPE rescue – inhibitors of DENV2 cytopathic effect; DENV2-infected cells, cytopathic effect rescue, plate reader; CPE inhibition, % at 9.99 µM; 350,000 tested, 1.7% active; in the data active means CPE inhibition above about 20%, passing the limit was not always enough; inconclusive means no clear call, values can overlap the other calls; tested in BHK-21 cells;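 further: 0% = median of neutral control wells and 100% = median of positive control wells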
Rtt109 HAT inh – blocks Candida albicans Rtt109/Vps75 acetyltransferase activity. Q5AAJ8. purified Rtt109/Vps75, ThioGlo CoA-SH fluorescence, 4 h. inhibition, % at 34.9 µM. 330,000 tested, 0.16% active. AID 540336;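 active means inhibition of at least 50% in every replicate; inconclusive means best replicate reaches 50% inhibition but some replicates fall short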
Target sequence (Q5AAJ8 whole entry, looked up): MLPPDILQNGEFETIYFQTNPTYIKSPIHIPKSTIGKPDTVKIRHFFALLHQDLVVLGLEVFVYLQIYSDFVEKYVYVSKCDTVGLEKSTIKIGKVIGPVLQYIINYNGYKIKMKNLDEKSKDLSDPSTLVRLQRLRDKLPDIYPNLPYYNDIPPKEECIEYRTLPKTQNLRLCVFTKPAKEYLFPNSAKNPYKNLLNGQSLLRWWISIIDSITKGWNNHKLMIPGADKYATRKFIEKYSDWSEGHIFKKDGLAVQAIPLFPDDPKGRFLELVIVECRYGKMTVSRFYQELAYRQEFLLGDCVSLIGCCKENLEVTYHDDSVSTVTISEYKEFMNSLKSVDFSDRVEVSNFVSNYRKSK
An asterisk follows results filed as active; ? = inconclusive; nt = not tested or not shown; ! = a repeat was not active.

SMILES	PglD inh	Glyco luc inh	DENV2 CPE rescue	Rtt109 HAT inh
CCCC(NC(=O)C(C)Sc1nnnn1C1CC1)c1ccccc1 (stereo not drawn)	-5.7	-2.0	90.3*	-5.3
C[C@H](CO)N1C[C@H](C)[C@H](CN(C)C(=O)Nc2ccc(F)cc2)Oc2ccc(NC(=O)CCC(F)(F)F)cc2CC1=O	1.6	nt	25.3*	nt
O=C(O)C[C@@H]1C[C@@H]2c3cc(NC(=O)C4CCOCC4)ccc3O[C@@H]2[C@H](CO)O1	nt	nt	27.6*	nt
COc1cccc(NC(=O)N2CC(=O)N3[C@H](C2)[C@@H](c2ccc(C#CC4CCCC4)cc2)[C@@H]3CO)c1	nt	nt	37.5*	nt
Cc1noc(C)c1NC(=O)N(C)C[C@H]1Oc2c(NC(=O)NC(C)C)cccc2C(=O)N([C@@H](C)CO)C[C@H]1C	-0.9	nt	8.9	nt
C[C@@H]1CCCCO[C@@H](CN(C)Cc2ccc(Cl)c(Cl)c2)[C@@H](C)CN([C@H](C)CO)C(=O)c2cc(NC(=O)Nc3cccc4ccccc34)ccc2O1	13.9	nt	21.9*	nt
C[C@]12CC[C@@H]3c4cc(O)c(O)cc4CC[C@H]3[C@@H]1CC[C@@H]2O	-2.4	2.7	2.6	122.5*
C[C@@H]1CN([C@@H](C)CO)C(=O)c2cc(NS(=O)(=O)c3ccc(F)cc3)ccc2O[C@@H]1CN(C)C(=O)Nc1ccc(F)cc1	-3.0	nt	1.2	nt
O=C(C1CCOCC1)N1CC(=O)N2[C@H](CO)[C@H](c3ccc(C#CC4CC4)cc3)[C@H]2C1	nt	nt	-5.0	nt
O=C(NCCS(=O)(=O)NCc1ccc(F)cc1)c1ccc2c(c1)OCO2	0.7	1.7	74.9*	-7.0
O=C(C[C@@H]1C[C@H]2c3cc(NC(=O)Nc4ccc(C(F)(F)F)cc4)ccc3O[C@H]2[C@H](CO)O1)NC1CCCCC1	1.7	nt	-1.0	nt
C[C@H]1CCCCO[C@H](CN(C)Cc2ccc(Cl)c(Cl)c2)[C@@H](C)CN([C@@H](C)CO)C(=O)c2cc(NS(=O)(=O)c3ccccc3)ccc2O1	nt	nt	-12.8	nt
O=C(NC(=C(Cl)Cl)S(=O)(=O)c1ccc(Cl)cc1)c1ccccc1	-3.9	58.7*	9.9	-12.0
Cc1noc(C)c1S(=O)(=O)Nc1ccc2c(c1)C(=O)N([C@@H](C)CO)C[C@H](C)[C@H](CN(C)C(=O)CCCN(C)C)OCCCC[C@H](C)O2	5.1	nt	73.2*	nt
CO[C@@H]1CN(C)C(=O)c2cc(NC(C)=O)ccc2OC[C@@H](C)N(CC2CCCCC2)C[C@@H]1C	3.3	nt	nt	nt
O=S(=O)(c1cccc(F)c1)N1CC[C@H]2[C@H](CO)Nc3ccc(C#Cc4ccccc4F)cc3[C@H]21	0.9	nt	-9.0	nt
C[C@H](CO)N1C[C@H](C)[C@H](CN(C)C(=O)C2CCC2)Oc2ncc(C3=CCCC3)cc2C1=O	2.4	nt	29.7*	nt
C[C@@H]1CN([C@H](C)CO)C(=O)c2cc(NC(=O)CCC(F)(F)F)ccc2O[C@@H](C)CCCCO[C@H]1CN(C)C(=O)C1CCCCC1	-1.0	nt	3.1	nt
O=C(C[C@@H]1CC[C@@H](NC(=O)CC2CC2)[C@@H](CO)O1)NCC(F)(F)F	-3.9	nt	61.8*	nt
Cc1ccc(S(=O)(=O)N2[C@@H]3CNC[C@H]2C3c2ccc(-c3cccc(F)c3)cc2)cc1 (stereo partly drawn)	nt	nt	-4.0	nt
O=C(Nc1ccc(Cl)cc1)N[C@@H]1CC[C@@H](CCn2cc(Cc3ccccc3)nn2)O[C@H]1CO	1.6	nt	5.1	nt
C=CCn1c(C)nnc1SCC(=O)NC1CC1	-1.0	1.1	93.5*	4.5
Cc1ccccc1CN1C(=O)CN(S(C)(=O)=O)CC1(C)C(=O)NCc1ccccc1 (stereo not drawn)	nt	nt	22.3*	nt
C[C@H]1CN([C@@H](C)CO)C(=O)Cc2cc(NS(=O)(=O)c3ccccc3)ccc2O[C@H]1CN(C)C(=O)Nc1cccc2ccccc12	-0.5	nt	-14.2	nt
C[C@H]1CN([C@@H](C)CO)C(=O)Cc2cc(NC(=O)CCC(F)(F)F)ccc2O[C@H]1CN(C)Cc1ccc(-c2ccccc2)cc1	0.6	-2.4	57.3*	14.3
SMILES	PglD inh	Glyco luc inh	DENV2 CPE rescue	Rtt109 HAT inh
CC1CCCCN1C(=O)COC(=O)C1CCN(S(=O)(=O)c2ccc(Cl)c(C(F)(F)F)c2)CC1 (stereo not drawn)	4.6	0.2	27.5*	1.7
CN(C)CC(=O)N1[C@H](CO)[C@H](c2ccccc2)C12CN(CCC(F)(F)F)C2	nt	nt	20.9*	nt
C[C@@H]1CN([C@H](C)CO)C(=O)c2cc(C3=CCCC3)cnc2O[C@H]1CN(C)C(=O)C1CCOCC1	0.4	nt	37.6*	nt
CCOC(=O)N1CCN(C(=O)CCS(=O)(=O)c2cc3c(cc2Cl)NC(=O)CO3)CC1	1.1	-0.5	23.9*	7.4
Cc1noc(C)c1S(=O)(=O)Nc1ccc2c(c1)C(=O)N([C@H](C)CO)C[C@H](C)[C@@H](CN(C)S(C)(=O)=O)OCCCC[C@H](C)O2	0.0	nt	0.1	nt
COc1ccc(NC(=O)Nc2ccc3c(c2)[C@@H]2C[C@@H](CC(=O)O)O[C@H](CO)[C@@H]2O3)cc1	nt	nt	11.2	nt
N#C[C@@H]1[C@@H](c2ccc(C#Cc3ccccc3F)cc2)[C@@H](CO)N1C(=O)C1CCC1	-5.7	nt	51.2*	nt
CCCC(=O)N1CC2(C1)CN(C(=O)Nc1ccc(F)cc1)[C@@H](CO)c1c2c2ccc(OC)cc2n1C	nt	nt	-9.6	nt
O=C1NC[C@H](Cc2ccccc2)N(CC2CCN(CCCCc3ccccc3)CC2)C1=O	-0.1	3.6	35.2*	11.3
CCCCNc1cc(=O)oc2ccccc12	nt	-1.5	nt	20.3
O=C(Cc1ccncc1)NCC[C@@H]1CC[C@H](NC(=O)Nc2ccc(Cl)cc2)[C@H](CO)O1	-0.3	nt	3.0	nt
Cc1ccc(S(=O)(=O)Nc2ccc3c(c2)CC(=O)N([C@H](C)CO)C[C@H](C)[C@@H](CN(C)C(=O)Nc2ccc(F)cc2)O3)cc1	0.0	nt	16.2	nt
CC(=O)N(C)C[C@H]1Oc2cc(C#CCC3CCCC3)ccc2S(=O)(=O)N([C@H](C)CO)C[C@@H]1C	2.2	nt	4.7	nt
O=C(c1ccc(F)cc1)N1CC(=O)N2[C@@H](CO)[C@H](c3ccc(C#CC4CC4)cc3)[C@@H]2C1	nt	nt	41.3*	nt
COc1cccc(CN2CC3(CCN(C)CC3)c3c(n(C)c4cc(OC)ccc34)[C@@H]2CO)c1	nt	nt	10.5	nt
CC(=O)[C@@]1(O)CC[C@H]2[C@@H]3CCC4=CC(=O)CC[C@]4(C)[C@H]3CC[C@@]21C	-4.6	-0.6	-2.6	1.6
COCC(=O)N1CC2(C1)[C@@H](c1ccccc1)[C@@H](CO)N2C(=O)c1ccccc1	nt	nt	26.6*	nt
CCOc1cc(S(=O)(=O)N2CCC(Cc3ccccc3)CC2)c(OCC)cc1-n1cnnn1	1.7	-6.5	nt	54.7*
COCCNC(=O)C[C@@H]1C[C@H]2c3cc(NC(=O)Nc4ccc(OC)cc4)ccc3O[C@H]2[C@@H](CO)O1	6.5	nt	114.2*	nt
CCOC(=O)N1CCC(NCCNC(=O)c2ccc(F)c(F)c2)CC1	0.1	2.6	21.1*	-0.5
O=C(Nc1ccc(S(=O)(=O)Nc2ncccn2)cc1)c1cc([N+](=O)[O-])ccc1Cl	6.4	-0.8	-1.5	-7.6
Cc1ccc(S(=O)(=O)N(C)C[C@H]2Oc3ccc(NC(=O)C4CC4)cc3CC(=O)N([C@@H](C)CO)C[C@H]2C)cc1	3.7	nt	16.6	nt

Screening results: PubChem, Broad Institute
